From PubChem BioAssay AID720519 (National Center for Advancing Translational Sciences (NCATS), 2013) come the findings set out here.

Records with an inconclusive call do not appear. A call without a number means that no potency is given here. Activity calls are given as the source filed them. Calls come from the whole dose curve; as a rule, active = well fitted activation curve with a large enough effect; inconclusive = small, poorly fitted or top-dose-only effect; inactive = flat fitted curve, though single readings scatter.

This test in a line: qHTS for Inhibitors of Cell Surface uPA Generation: Confirmatory Assay for Cherry-picked Compounds. The settings on record: cell surface uPA activity generation, qHTS confirmation; series mostly up to 115 µM. Put shortly:
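RAW 264.7 cells at 4000/well, incubated overnight, then treated with compounds. After 24 h at 37 C, viability was read by ATPlite luminescence. An increase in signal indicates blocked uPA-dependent LF entry.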
In general terms: In qHTS, concentration-response curves come from the screen itself.
For the compound `CC(C)CNC(=O)COC(=O)CCC(=O)c1cccs1`, the Potency entry was “inactive”. As for `CC(CCc1ccccc1)NC(=O)c1ccc(NC(=O)c2cccc(Br)c2)cc1` (centres undefined), the Potency result is “inactive”. The result for `CCCCNC(=O)c1cc2c(-c3ccc(Cl)cc3)nn(C)c2s1` reads “inactive”. For `O=C(COC(=O)Cn1cnc2ccccc21)NCc1ccc(F)cc1`, the Potency result was “inactive”.

Turning to `CC(=O)COc1ccc2c(-c3cccc([N+](=O)[O-])c3)cc(=O)oc2c1`, the Potency entry was “inactive”.

Regarding `O=C(Nn1cnnc1)c1ccc(Cl)c(Cl)c1`, the Potency result is “inactive”.

For `COc1ccc(CNC(=O)C2(CC3CC(c4ccccc4)=NO3)CCNCC2)cc1` (centres undefined), the Potency result was “inactive”. On to `COc1ccc(C(=O)NC(=S)Nc2ccc(NC(=O)c3ccco3)cc2)cc1[N+](=O)[O-]`, for which the Potency result was “inactive”. In the case of `COc1ccc(OC)c(S(=O)(=O)N2CCN(Cc3ccccc3)CC2)c1`, the Potency entry is “inactive”. As for `COc1ccc(CC(=O)NNS(=O)(=O)c2ccccc2[N+](=O)[O-])cc1OC`, the Potency entry was “inactive”. Under `COc1ccc(-c2cccc(-c3cc(=O)oc4cc(OC)c(OC)c(OC)c34)c2)cc1` stands “inactive”; under `CCOCCOc1cc(NCc2ccccc2)c2ncn(C(C)C)c2c1`, “inactive”; under `COc1ccc([C@H]2CC(=O)C=C(c3ccc(CNC(=O)OC(C)(C)C)cc3)C2)cc1`, “inactive”. Regarding `[N-]=[N+]=NC1C[C@H](n2ccc(=O)[nH]c2=O)O[C@@H]1CO` (some centres undefined), the Potency result is “inactive”. Under `Cc1ccc(NC(=S)N2CCN(Cc3ccc4c(c3)OCO4)CC2)c(C)c1` stands “inactive”.

Consider `Clc1ccc(C2=NN=C3COc4ccccc4N3C2)cc1`, for which the Potency entry is “inactive”. Regarding `COc1cc(/C=C(/C#N)C(=O)Nc2ccccc2)ccc1OCc1ccc(C(=O)O)cc1`, the Potency entry was “inactive”. As for `Cc1nn(C)c(C)c1S(=O)(=O)N1CCC(C(=O)NC2CCCCCC2)CC1`, the Potency entry was “inactive”. As to `C[C@H](O)[C@@H]1C(=O)N2CCc3ccc(-c4cccc(F)c4)cc3[C@@H]2C[C@@H]1N(C)C(=O)C(C)(C)C`, the Potency entry is “inactive”.

As to `COc1cccc(NC(=O)c2nnn(CC(=O)Nc3cc(C)cc(C)c3)c2N)c1`, the Potency result was “inactive”. The result for `CCC(NC(=O)Cc1c(C)c2c(cc(C)c3c(C)c(C)oc32)oc1=O)C(=O)O` (centres undefined) reads “inactive”. With `CC1CCN(C2=C(NS(=O)(=O)c3ccc(Br)cc3)C(=O)c3ccccc3C2=O)CC1`, the Potency entry is “inactive”. Regarding `O=C(NCCN1CCOCC1)c1ccc2c(c1)N(Cc1ccc(Cl)cc1)CCS2`, the Potency entry was “inactive”.

For the compound `O=C(NNC(=O)c1ccc2ccccc2c1)Nc1ccc(F)cc1`, the Potency entry is “inactive”. Turning to `CCOc1ccccc1CN1CCCC(CNS(=O)(=O)c2ccc(OC)cc2)C1` (centres undefined), the Potency result is “inactive”.

As for `CCCCn1c(=NC(=O)c2ccco2)c(C(=O)OCC)cc2c(=O)n3cccc(C)c3nc21`, the Potency entry was “inactive”. In the case of `CC(C(=O)Nc1nccs1)c1ccc([N+](=O)[O-])cc1` (centres undefined), the Potency result is “inactive”. Turning to `O=[N+]([O-])c1cccc2c(N3CCOCC3)ccnc12`, the Potency result is “inactive”. As for `O=C(OCC(=O)N1CCOCC1)c1c(Cl)ccc(Cl)c1Cl`, the Potency result is “inactive”.

On to `O=C(NCCS(=O)(=O)N1CCC2(CC1)OCCO2)c1ccc(F)cc1`, for which the Potency entry was “inactive”.

With `CC(=O)c1cnc2nc(SCc3cccc(C)c3)nn2c1C`, the Potency result was “inactive”. In the case of `O=C1c2ccccc2[C@@H]2C[C@H](NC34CC5CC(CC(C5)C3)C4)[C@@H](O)CCN12`, the Potency result is “inactive”. For `O=C(NC(=O)c1ccccc1)Nc1cccc(S(=O)(=O)N2CCCCC2)c1`, the Potency result is “inactive”.

For the compound `COc1ccc(CCN=c2c([N+](=O)[O-])nn(-c3cccc(C)c3)n2O)cc1OC`, the Potency result is “inactive”. Under `O=C(NC1CCCC1)c1nc2c(nnn2Cc2ccccc2Cl)c(=O)[nH]1` stands “inactive”. Regarding `COc1ccc(CCNC(=O)COC(=O)CNS(=O)(=O)c2ccc(SC)c([N+](=O)[O-])c2)cc1`, the Potency result was “inactive”. In the case of `Cc1ccc(N2C(=O)c3ccccc3C2(O)c2ccccc2)cc1` (centres undefined), the Potency result is “inactive”. The result for `CC1(C)CC(=O)C([N+](=O)[O-])=C(NCCCC(=O)O)C1` reads “inactive”. Take `CC(NC(=O)C1CCC(C(=O)NC(C)c2ccccc2)CC1)c1ccccc1` (centres undefined): the Potency entry is “inactive”.
